CBX7 inh: CBX7 inhibition, primary AlphaScreen; AlphaScreen His6-CBX7 / biotin-H3K27me3 peptide binding; stronger effect = lower value; normalised signal (fraction of DMSO) (no concentration beside the values); hit rate 1.1% among 66,000; AID 1224903; in the data active means normalised signal below about 0.5
Target sequence (O95931 whole entry, looked up): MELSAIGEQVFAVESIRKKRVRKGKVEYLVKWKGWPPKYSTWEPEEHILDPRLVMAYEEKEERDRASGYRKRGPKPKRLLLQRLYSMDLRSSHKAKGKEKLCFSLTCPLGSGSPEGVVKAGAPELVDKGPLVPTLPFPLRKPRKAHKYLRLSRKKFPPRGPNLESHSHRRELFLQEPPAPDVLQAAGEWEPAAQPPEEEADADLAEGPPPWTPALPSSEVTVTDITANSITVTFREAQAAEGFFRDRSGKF
Numbers stand for hits; – = inactive. Many of the other results were omitted from the sample, so hits are more common in it than they were.

SMILES | CBX7 inh
COc1cccc(OC)c1C(=O)Nc1cccc(-c2nc3cc(C)ccc3o2)c1 | –
COc1cccc(CNC(=O)CCCN2C(=O)CSc3ncccc32)c1 | –
COc1ccc(N2Cc3cccc(C(=O)NC4CCCC4)c3C2=O)cc1 | –
CCc1cc(-c2nc(-c3ccc(Br)cc3)cs2)ccn1 | –
COc1ccc(C)cc1NC(=O)C1CCN(S(=O)(=O)c2ccc3c(c2)CCC(=O)N3)CC1 | –
COc1cc(OC)c(NC2c3ccccc3C(=O)N2Cc2ccccc2)cc1Cl (stereo unspecified) | –
Cc1ccc(NC(=O)CCNS(=O)(=O)c2ccc3c(c2)CCC(=O)N3)c(Cl)c1 | –
O=C(c1cc(-c2ccncc2)nc2ccccc12)N1CCN(c2ccccn2)CC1 | –
Brc1ccc2nc(-c3ccccn3)c(Nc3ccccc3)n2c1 | –
N#Cc1nc(COc2ccc(Br)cc2)oc1N1CCN(Cc2ccccc2)CC1 | –
Cc1onc(-c2ccccc2Cl)c1C(=O)Nc1ccc(OC(C)C)cc1 | –
Cc1ccc(C)c(NC2c3ccccc3C(=O)N2Cc2ccccc2)c1 (stereo unspecified) | –
COc1ccc(-c2n[nH]c(C)c2-c2ccc3c(c2)OCCCO3)c(O)c1 | 0.447
c1cc2c(cc1Nc1nc3nonc3nc1Nc1ccc3c(c1)OCO3)OCO2 | 0.37
CCN(CC)CC(=O)Nc1c2c(nc3c1CCC3)CCC2 | –
CCOC(=O)c1oc2ccccc2c1NC(=O)c1ccc(S(=O)(=O)N(C)C2CCCCC2)cc1 | –
CCC(C(=O)NCCc1ccc(Cl)cc1)n1ncc2ccccc21 (stereo unspecified) | –
Cc1ccc2nc(-c3ccccn3)c(Nc3ccc(C(C)C)cc3)n2c1 | –
COCCOc1cc([N+](=O)[O-])cc2c1C(=O)Nc1ccccc1O2 | –
Cc1ccc(NCc2nc3ccccc3n2Cc2ccccc2F)cc1 | –
Cc1nnc(NC(=O)c2ccc(S(=O)(=O)N3CCC(C)CC3)cc2)o1 | 0.0279
COc1ccc(OC)c2[nH]c(=O)c(CCNC(=O)C3(c4ccc(Cl)cc4)CCCC3)cc12 | –
O=C(C1CCCN(S(=O)(=O)c2cccs2)C1)N1CCC(Cc2ccccc2)CC1 (stereo unspecified) | –
CC(=O)Nc1ccc(S(=O)(=O)Nc2ccc(S(=O)(=O)Nc3nccc(C)n3)cc2)cc1 | –
CCC(=C(c1ccc(OC)cc1)c1ccc(OC)cc1)c1cn(CC(O)CN2CCCC2)c2ccccc12 (stereo unspecified) | 0.26
SMILES | CBX7 inh
O=C1CCCc2c1[nH]c1ccc(C3CCCCC3)cc21 | –
CCCc1cc(-c2[nH]ncc2-c2ccc3c(c2)OCCCO3)c(O)cc1OC | 0.47
NC(=O)c1ccc(-n2nnnc2SCC(=O)Nc2ccccc2)cc1 | –
Cc1ccc2oc(-c3cccc(NC(=O)c4ncn[nH]4)c3)nc2c1 | 0.0761
N#Cc1nc(COc2ccccc2F)oc1N1CCN(Cc2ccccc2)CC1 | 0.456
COc1cccc(-c2nn(C)c3sc(C(=O)N4CCCCC4)cc23)c1 | –
Cc1cc(C)cc(-n2ccnc2SCC(=O)Nc2ccc(Cl)c(Cl)c2)c1 | –
CCc1ccc(NC(=O)CSc2nccn2-c2cccc(C)c2)cc1 | –
O=C(COc1ccc(Cl)cc1)Nc1c(C(=O)c2ccccc2)oc2ccccc12 | –
CCOC(=O)c1cnc2ccc(OCC)cc2c1Nc1ccc(CC)cc1 | –
Cc1nc(Nc2ccc(C)c(F)c2)c2c3c(sc2n1)CCCC3 | –
COc1ccccc1-c1c(C)nn2c(NCCN3CCN(c4cccc(Cl)c4)CC3)cc(C)nc12 | –
COc1cccc(C2c3c(-c4ccccc4)n[nH]c3C(=O)N2c2ccc(Cl)cc2)c1 (stereo unspecified) | –
CCCCN(CCCC)S(=O)(=O)c1ccc(C(=O)Nc2nc(-c3ccncc3)cs2)cc1 | –
Cc1ccc(Cn2cc(CCC(=O)NCc3ccccc3)c3ccccc32)cc1 | –
Brc1ccc(-c2cnc3ccccc3n2)cc1 | –
Clc1ccc(-c2cnc(-c3ccncc3)o2)cc1 | –
COc1cccc(CNCc2cccnc2)c1OCc1ccc(F)cc1 | –
NC(=O)C1CCN(C(=O)C2CCN(c3nnc(-n4cccc4)s3)CC2)CC1 | –
CCCn1cnc2cc(NCc3cccc(Br)c3)ccc21 | 0.33
Cc1cc(C(=O)N2CCN(C3CCCCC3)CC2)nn1-c1ccccc1 | –
Cc1cccc(C)c1Nc1c(-c2cccs2)nc2ccccn12 | –
O=C(c1ccccc1)c1ccc(-c2[nH]c(-c3cccc(Cl)c3)nc2-c2ccccc2)cc1 | –
COc1cc2c(cc1OC)C(c1cccc(F)c1)NCC2 (stereo unspecified) | –
CCOc1ccc(NC(=O)CN2C(=O)CC(c3ccc(OC)c(OC)c3)Sc3ccccc32)cc1 (stereo unspecified) | –
SMILES | CBX7 inh
COc1ccc(CNc2oc(COc3ccc(F)cc3)nc2C#N)cc1 | –
COc1ccc(Br)cc1CNC(=O)CCCc1cn(C)c2ccccc12 | 0.42
Cc1cccc(Nc2nc3cc(Cl)c(Cl)cc3nc2-n2nc(C)cc2C)c1 | –
CCOc1ccc2nc(N3CCCC(C(=O)N4CCN(c5cccc(C)c5)C(C)C4)C3)sc2c1 (stereo unspecified) | 0.494
COc1ccc2cc(CCNC(=O)CCCc3ccccc3)c(=O)[nH]c2c1 | –
Cc1cc(C)n(-c2nc3ccccc3nc2Nc2ccc3c(c2)OCCO3)n1 | –
CCN(CC)CC(C)CNC(=O)c1cc(=O)[nH]c2ccc(S(=O)(=O)N3CCCC(C)C3)cc12 (stereo unspecified) | –
N#Cc1nc(COc2ccccc2F)oc1N1CCCC1 | –
O=c1cc(-c2ccccc2)nc(Nc2nc3ccccc3o2)[nH]1 | –
CCOc1ccccc1C(=O)N1CC(=O)Nc2ccc(F)cc2C1c1ccc(F)cc1 (stereo unspecified) | –
COc1ccc(Cl)cc1-n1cnc2cc(C(=O)NCc3ccc(F)cc3)ccc21 | –
O=C(CNC(=O)Cn1cnc2sc3c(c2c1=O)CCCC3)NCC1CCCO1 (stereo unspecified) | –
N#Cc1nc(COc2ccccc2F)oc1N1CCCCCC1 | –
Cc1ccc(Oc2cc([N+](=O)[O-])cc3c2C(=O)Nc2ccccc2O3)cc1 | –
O=C1CN(C(=O)COc2ccccc2)C(c2ccccc2)c2cc(F)ccc2N1 (stereo unspecified) | –
COC(=O)c1ccc(C(=O)NCCc2c(C)[nH]c3ccc(OC)cc23)cc1 | –
CN(Cc1ccccc1)c1oc(COc2ccc(F)cc2)nc1C#N | 0.435
O=C(O)c1c[nH]c2ccc(S(=O)(=O)NCc3ccccn3)cc2c1=O | 0.021
CC1CN(S(=O)(=O)c2ccc(C(=O)Nc3nnc(C4CC4)o3)cc2)CC(C)O1 (stereo unspecified) | –
Cc1nc(NCCc2ccc3c(c2)OCCO3)c2cc(-c3ccccc3)sc2n1 | 0.36
O=C(O)c1cccc(Nc2nc(-c3ccccc3)cs2)c1 | –
COc1cccc(Cn2cc(S(=O)(=O)c3ccccc3)c(=O)c3cc(F)ccc32)c1 | –
COC(=O)c1c[nH]n2c(NC3CCCCC3)c(-c3cccs3)nc12 | –
CCc1cccc(N(CC)C(=O)CCc2nc(-c3ccc(C)cc3)no2)c1 | –
CCc1nnc(NC(=O)c2ccc(S(=O)(=O)N3CCCCCC3)cc2)o1 | 0.043
COc1cccc(-c2nn(C)c3sc(C(=O)NCc4ccc(F)cc4)cc23)c1 | –
O=c1c(-c2cc(Br)ccc2NCc2ccccc2)nc2ccccc2n1Cc1ccccc1 | 0.368
CN1C(=O)CSc2ccc(NC(=O)Nc3cccnc3)cc21 | –
CCc1nnc(NC(=O)c2ccc(S(=O)(=O)N3CCCc4ccccc43)cc2)o1 | 0.0473
